The source of these data is PubChem BioAssay (EPA / NIEHS).

Molecules are shown by their SMILES. Inconclusive results are not listed. Activity calls are given as the source filed them. Rule for the calls: active = hit-call score of the fitted dose curve at least 0.9, where 1 is the maximum; inconclusive = response in the unintended direction; inactive = score below 0.9.

The assay is described as follows: Tanguay_ZF_120hpf_JAW_legacy: (Legacy) Oregon State University Tanguay Lab 120 Hour Post-fertilization zebrafish Assay for Jaw Malformation (AID 2283638). The method, then:
Tanguay_ZF_120hpf_legacy is a whole embryo, multiplexed endpoint assay using zebrafish larvae exposed for 120 hours post fertilization on a 96-well plate.Tanguay_ZF_120hpf_JAW_legacy is one of one assay component(s) measured or calculated from the Tanguay_ZF_120hpf_legacy assay. It is designed to make measurements of zebrafish development as detected with brightfield microscopy of developing zebrafish embryos.Data from the assay component Tanguay_ZF_120hpf_JAW_legacy was analyzed into 1 assay endpoints. This assay endpoint, Tanguay_ZF_120hpf_JAW_legacy, was analyzed in the positive analysis fitting direction relative to DMSO as the negative control and baseline of activity. Using a type of morphology reporter, gain-of-signal activity can be used to understand changes in developmentals as they relate to the whole embryo. To generalize the intended target to other relatable targets, this assay endpoint is annotated to the zebrafish development intended target family, where the subfamily is embryonic jaw development.
Zebrafish husbandry: Tropical 5D wild-type adult zebrafish were housed in at an approximate density of 1000 per 100 gallon tank at the Sinnhuber Aquatic Research Laboratory, Oregon State University, Corvallis, OR. Each tank was kept at standard laboratory conditions of 28C on a 14-h light/10-h dark photoperiod in fish water consisting of reverse osmosis water supplemented with a commercially available salt (Instant Ocean). Spawning funnels were placed into the tanks the night prior, and embryos were collected and staged. To increase bioavailability, the chorion was enzymatically removed using pronase (63.6mg/ml, >/= 3.5U/mg, Sigma-Aldrich: P5147) at 4 hours post fertilization (hpf) using a custom automated dechorionator.Chemical exposures: Six hpf dechorionated embryos were placed 1 embryo per well in a 96-well plate prefilled with 90 ul of EM using automated embryo placement systems (AEPS). Ten microliters of each row of dilution plate 2 was added to 2 exposure plates. The final DMSO concentration used was 0.64% (vol/vol). Thirty-two embryos were also exposed to 5uM trimethyltin chloride (positive control). Plates were sealed to prevent evaporation and foil covered to reduce light exposure and kept in a 28C incubator. Embryos were statically exposed until 120 hpf. At 24 hpf, embryos were assessed for photomotor response using a custom photomotor response analysis tool (PRAT) and for developmental toxicity endpoints (MO24: mortality at 24 hpf, DP: developmental progression, SM: spontaneous movement, and NC: notochord distortion). At 120 hpf, locomotor activity was measured using Viewpoint Zebralab and assessed for 18 endpoints. Zebrafish acquisition and analysis program (ZAAP), a custom program designed to inventory, acquire, and manage zebrafish data, was used to collect developmental endpoints as either present or absent (i.e., binary responses were recorded). If mortality occurred for an embryo (at either 24 or 120 hpf), the non-mortality endpoints were not measured.
Take `N#Cc1cccnc1`: the result was inactive.

As for `Oc1c(Cl)cc(Cl)cc1Cl`, the molecule was called inactive.

On to `CC(C)(C)c1ccccc1O`, for which the molecule was called inactive.

In the case of `CCCCCCCCCCCCc1cccc(S(=O)(=O)O)c1`, the call was inactive.

Take `Cc1cc(C)cc(C)c1`: the molecule was classed as inactive.

Take `CN(C)C(=S)S`: the outcome was inactive.

`CC(C)O.CC(C)O.OCCN(CCO)CCO.OCCN(CCO)CCO.[Ti]`: the molecule was classed as inactive.

`O=C(N[C@H]1CN2CCC1CC2)c1ccc2c(c1)OCCO2`: the molecule was called inactive.

For the molecule `Clc1cccc(Cl)c1`, the outcome was inactive.

For the molecule `COc1ccccc1N`, the molecule was classed as inactive.

For the molecule `OCCN(CCO)CCO`, the molecule was classed as inactive.

For `Oc1cc(Cl)c(Cl)cc1Cl`, the call was inactive.

In the case of `Clc1cccc(Cl)c1Cl`, the molecule was called inactive.
